Assay results published in PubChem BioAssay AID1159580 (chemical genetic matrix, 2015).
Hit rate of the full screen: of about 5,500 compounds, about 2,000 (36%) were called active. Another 18% or so got no clear call; they are omitted. Rule as the data show it: active = normalized growth mostly below about 0.91 (no sharp cut-off); inconclusive = no clear call, values can overlap the other calls; inactive = mostly above about 0.92. The list shows a part of the results.

Assay: chemical genetic growth profiling, strain panel (AID 1159580);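 also: tested at 20 µM; growth read once vehicle control cultures reached saturation at 30 °C; 1 = growth at the plate median or of vehicle wells; lower values mean less growth of the strain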
Conditions: S. cerevisiae deletion strains, growth OD

Measured: normalized growth

C=C(C)[C@H]1CN[C@H](C(=O)O)[C@H]1CC(=O)O
inactive: locus YAL040C, strain CLN3, stronger effect = lower value 1.02 | locus YCL061C, strain MRC1 (second series), stronger effect = lower value 1 | locus YDR363W, strain ESC2, stronger effect = lower value 1.03 | locus YER002W, strain NOP16, stronger effect = lower value 1.01 | locus YMR307W, strain GAS1, stronger effect = lower value 1 | locus YNL128W, strain TEP1, stronger effect = lower value 1 | locus YNL175C, strain NOP13, stronger effect = lower value 1.02 | locus YNL197C, strain WHI3, stronger effect = lower value 1.02 | locus YNL224C, strain SQS1, stronger effect = lower value 1 | locus YOR083W, strain WHI5 (second series), stronger effect = lower value 1.03
